High-throughput results from PubChem.
MITF primary = MITF inhibitors, primary screen, biochemical, AlphaScreen, human; Microphthalmia-associated transcription factor (Homo sapiens), O75030; AlphaScreen MITF homodimerization, bead proximity signal; inhibition, % at 2.6 µM; hit rate 0.91% among 650,000; AID 1259374, 2018; in the data active = inhibition above about 50%;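 note: 0% = vehicle wells with protein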
TEAD-YAP block = TEAD-YAP interaction inhibition, primary screen, TEAD-YAP interaction inhibitor project, luminescence, HEK-TIYL cells. hit rate 1.4% among 640,000. TEAD-Gal4/YAP UAS-luciferase luminescence. inhibition, % at 9.12 µM; in the data active = inhibition above about 32%;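 note: 0% = median of test compound wells and 100% = reference inhibitor wells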
GPR151 ag = activators of human GPR151, primary screen, cell-based, PathHunter beta-arrestin, luminescence; G-protein coupled receptor 151 (Homo sapiens), Q8TDV0; PathHunter beta-arrestin GPR151 cells; activation, % at 11.2 µM; hit rate 1% among 650,000; in the data active = activation above about 4.9%;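 note: 0% = median of compound wells and 100% = cells with positive control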
FBW7 activator = FBW7 E3 ligase activators, primary screen, biochemical, AlphaScreen, human. F-box/WD repeat-containing protein 7 (Homo sapiens), Q969H0. AlphaScreen FBW7–phospho-cyclin E peptide binding, activator screen. normalized activity (activation), % at 26.1 µM. hit rate 0.13% among 650,000. AID 1259310, 2017; in the data active = normalized activity above about 1.9%;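 note: purified mutant Fbw7 with reduced substrate affinity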
Target sequence (Q969H0 whole entry, looked up): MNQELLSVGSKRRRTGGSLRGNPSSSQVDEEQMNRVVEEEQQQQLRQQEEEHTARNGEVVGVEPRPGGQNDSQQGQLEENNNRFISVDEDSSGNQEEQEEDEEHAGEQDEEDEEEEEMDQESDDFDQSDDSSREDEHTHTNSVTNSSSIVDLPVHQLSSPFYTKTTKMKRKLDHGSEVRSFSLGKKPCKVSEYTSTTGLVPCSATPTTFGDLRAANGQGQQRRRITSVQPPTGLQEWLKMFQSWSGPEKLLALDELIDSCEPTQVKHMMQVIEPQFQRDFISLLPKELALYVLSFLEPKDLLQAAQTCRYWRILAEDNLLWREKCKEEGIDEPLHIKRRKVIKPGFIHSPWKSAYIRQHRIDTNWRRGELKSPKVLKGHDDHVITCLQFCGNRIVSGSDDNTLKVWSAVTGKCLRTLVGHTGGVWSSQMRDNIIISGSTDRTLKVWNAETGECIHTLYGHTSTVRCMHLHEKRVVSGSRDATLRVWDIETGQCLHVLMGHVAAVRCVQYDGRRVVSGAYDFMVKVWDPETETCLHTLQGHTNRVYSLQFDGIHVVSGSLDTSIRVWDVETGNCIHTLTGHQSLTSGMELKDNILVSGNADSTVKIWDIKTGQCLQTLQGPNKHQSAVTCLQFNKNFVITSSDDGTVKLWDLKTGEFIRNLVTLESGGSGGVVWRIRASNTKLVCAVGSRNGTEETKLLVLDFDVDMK
* marks the source's active call; other numbers are inactive results. In the library only some 3.5% were active in any assay of this set; here they are far more common.

SMILES	MITF primary	TEAD-YAP block	GPR151 ag	FBW7 activator
CCN1CCCC1CNC(=O)c1cc2cc3ccc(C)cc3nc2o1 (centres undefined)	4.1	0.1	-0.1	-0.2
C=CCn1c(SCC)nnc1-c1ccc([N+](=O)[O-])cc1	8.7	-0.2	0.6	0.1
C[C@H]1NC(=O)[C@H]2CN(C(=O)c3ccccc3)CCN2C1=O	14.1	-0.6	1.7	0.0
O=C(Nc1cccnc1)C1(c2cccs2)CCOCC1	-6.2	-1.7	1.2	0.5
COc1cccc(-c2nn(C)c3sc(C(=O)N4CCN(c5ccccn5)CC4)cc23)c1	-3.8	35.3*	0.3	-0.3
CCc1ccccc1-n1c(SCC(=O)Nc2nccs2)nnc1-c1cccnc1	5.6	56.6*	0.4	-0.1
COc1cccc(CN2CCN(Cc3cccnc3)CC2CCO)c1 (centres undefined)	0.3	-8.9	0.6	0.1
O=C(NCC1CCCO1)c1ccc2c(=O)n(Cc3ccco3)c(SCC(=O)N3CCN(c4ccccc4)CC3)nc2c1 (centres undefined)	-1.5	34.9*	-0.1	-0.1
CC(C)C(=O)N1CCCC(c2ncncc2-c2ccncc2)C1 (centres undefined)	-12.4	-9.1	0.0	-0.1
O=C(NCCc1ccc(F)cc1)C(=O)Nc1cccc(Cl)c1	6.4	11.4	0.2	0.2
O=C(Cn1nnc(-c2ccccc2)n1)N/N=C/c1ccccc1C(F)(F)F	11.6	-0.5	1.2	0.4
CCCOC(=O)c1[nH]c2c(c1C)C(=O)CC(c1ccco1)C2 (centres undefined)	-7.7	56.4*	0.7	-0.1
O=C(COC(=O)c1cc(O)c(O)c(O)c1)Nc1ccc(F)cc1	67.9*	6.3	-2.3	0.4
O=C(NCc1ccccc1)c1ccc2cncc(-c3ccccc3)c2n1	60.0*	66.2*	-0.6	0.1
CCO/N=C1/CC(C)(C)Cc2n[nH]c(C)c21	9.4	-7.0	-1.2	1.0
CCOc1cc(C(OC(C)=O)OC(C)=O)cc(Br)c1OCC	-2.7	-2.3	-0.2	0.0
O=C(Nc1ccccc1)c1cccc(N2CCCC2CO)n1 (centres undefined)	11.5	-27.7	-1.4	-0.2
C=CCn1c(-c2cccc([N+](=O)[O-])c2)cnc1SCC(=O)N1CCc2ccccc21	6.4	7.8	1.8	-0.1
COc1ccc(COC(=O)C2=C(C)NC(=O)NC2c2ccc([N+](=O)[O-])cc2)cc1 (centres undefined)	10.7	44.2*	0.2	-0.2
CCOc1ccc(Br)cc1C(=O)N/N=C/c1ccc(C)o1	-7.6	36.2*	-0.1	0.0
O=C(Nc1ccc(O)cc1)c1sc2ccccc2c1Cl	3.1	87.0*	-2.0	-0.2
CC(=O)C1=C(C)NC(SCC(=O)c2ccccc2)=C(C#N)C1c1ccco1 (centres undefined)	14.0	-18.6	-0.7	0.9
O=c1c2c(-c3ccccc3)csc2ncn1/N=C/c1cccnc1	-2.1	4.5	0.5	0.0
Cc1ccc(C(=O)Nc2sc3c(c2C(=O)O)CCCC3)o1	-11.0	39.6*	-6.0	0.0
CN(C(=O)c1ccccc1F)C1CCCCC1	-18.5	-0.4	1.0	0.1
SMILES	MITF primary	TEAD-YAP block	GPR151 ag	FBW7 activator
O=[N+]([O-])c1ccccc1CN1CCC(O)CC1	21.2	-9.4	1.0	0.2
O=c1nc(N/N=C/c2ccc(Cl)cc2Cl)cn[nH]1	6.6	67.0*	-6.6	0.0
CCOc1cc(C2Nc3ccc(C(=O)c4ccccc4)cc3NC3=C2C(=O)CC(C)(C)C3)ccc1O (centres undefined)	4.0	45.2*	-1.0	0.4
CCCCC(=O)NC(c1ccc(C)cc1)c1ccc2cccnc2c1O (centres undefined)	14.2	85.5*	-0.1	-0.4
COc1ccc(N2C(=O)CSC2c2cccc(F)c2)c(OC)c1 (centres undefined)	-25.0	3.4	-1.1	0.1
Cc1nc2ccc(N=Cc3ccc(N(C)C)cc3)cc2s1	4.2	-0.2	2.0	-0.2
N#CSc1ccc(NS(=O)(=O)c2ccc3c(c2)OCCO3)c(F)c1	5.0	4.0	0.6	0.1
COc1ccc(-n2nc(C(=O)NCC(=O)N3CCC(Cc4ccccc4)CC3)c3ccccc3c2=O)cc1	11.2	32.7*	1.5	0.1
Cc1cc(NCCc2ccc(O)cc2)nc(-c2ccc(N3CCN(C)CC3)cc2)n1	13.4	52.8*	1.8	0.1
O=[N+]([O-])c1cc(Cl)c(Sc2nc3ccccc3s2)c(Cl)c1	34.9	48.9*	-0.5	0.7
O=C(CSc1nc2ccc(NC(=O)c3ccccc3C(=O)O)cc2s1)NCc1ccccc1	5.2	41.3*	-0.7	0.0
COC(=O)c1ccc(C)c(NS(=O)(=O)c2ccc3ccccc3c2)c1	-2.7	53.2*	0.6	-0.2
O=C(O)C1(c2ccccc2)CCN(S(=O)(=O)c2ccccc2)CC1	15.8	-2.1	-1.4	0.1
CC1C(=O)CC(c2ccc(Cl)cc2)NC1c1ccc(Cl)cc1 (centres undefined)	-6.7	1.9	0.9	0.0
C/C(=N\NC(=O)c1cc(-c2cccs2)[nH]n1)c1ccc(O)cc1	-10.5	-6.3	-1.3	0.0
COc1ccc(-c2cnc3ccc(NCCCO)nn23)cc1OC	-10.7	36.2*	-0.1	0.7
COCCNc1ccc2ncc(-c3ccc(O)c(OC)c3)n2n1	-1.5	54.6*	1.4	-0.5
CC(C)=CCN1CCN(c2ccc3c(c2)CCN3S(C)(=O)=O)C1=O	-13.0	0.1	0.8	-0.2
Cc1[nH][nH]c(=O)c1C(c1ccc(-c2cc([N+](=O)[O-])ccc2Cl)o1)c1c(C)[nH][nH]c1=O	11.0	0.7	0.7	-0.3
COc1cc(C(=O)Nc2ccccc2C(=O)Nc2ccccc2)cc(OC)c1OC	-8.0	53.4*	0.6	0.1
COc1ccc(C(=O)Nc2sc3c(c2C(=O)O)CC(C)(C)OC3)cc1OC	-18.2	40.1*	0.1	-0.1
CCOC(=O)C1=C(C)N=c2s/c(=C\c3c(OC)ccc4ccccc34)c(=O)n2C1c1ccc(OCC)c(OCC)c1 (centres undefined)	-14.0	3.4	-0.3	-0.1
CN(C)c1ccc(/C=C(\NC(=O)c2ccccc2F)C(=O)Nc2ccc(F)c(Cl)c2)cc1	60.5*	-6.0	0.1	0.0
CCOc1cccc(/C=N/NC(=O)c2cc(-c3ccco3)[nH]n2)c1O	28.6	38.9*	2.1	-0.5
COc1cc(/C=C/c2[nH]c(=O)[nH]c(=O)c2[N+](=O)[O-])cc(Cl)c1O	11.4	2.2	-0.2	-0.2
O=C(Cc1ccc(Cl)cc1)NCc1cccs1	12.8	6.0	1.9	9.5*
O=[N+]([O-])c1ccc(NC2CCCCC2)nc1	0.3	-3.2	-0.6	-0.3
COc1cc(CN2CCN(Cc3ccccc3C)CC2)cc2c1OCO2	46.2	0.6	0.0	-0.5
C=CCn1c(SCC(=O)Nc2ccc(F)cc2F)nnc1-c1ccccc1O	-6.7	48.4*	0.0	0.0
O=[N+]([O-])c1ccc(Cc2nnc(-c3ccc(Cl)cc3Cl)o2)cc1	11.2	51.7*	-0.2	0.4
